# Inconclusive results are not listed. A call without a number means that no potency is given here. The source made the active and inactive calls. Calls come from the whole dose curve; as a rule, active = well fitted cell-killing curve with a large enough effect in the repeat runs; inconclusive = weak or mixed curves, or effect the other way; inactive = flat fitted curve, though single readings scatter.
# Key:
# [1] = cAMP Responsive Elements (CRE) small molecule antagonists, cell-based qHTS assay: qHTS cell viability counter screen (AID 2060913); note: nearly all actives have a fitted effect of over 40% in size
# How it was run: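 Viability of NKH477-stimulated (0.25 uM final) CRE-bla HEK293T cells is measured by CellTiter-Glo luminescence following 3 hrs compound exposure at 37 C.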
# [2] = cAMP Responsive Elements (CRE) small molecule agonists, cell-based qHTS assay: qHTS cell viability counter screen (AID 2060914);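 note: viability read after 3 h of compound exposure; nearly all actives have a fitted effect of over 50% in size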
# How it was run: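 Cells are seeded and incubated 18 h, treated with compounds in DMSO for 3 h, read for the bla reporter, then given CellTiter-Glo; luminescence is measured after 30 min at room temperature.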
SMILES,Potency [1],Potency [2]
CN(C)CCN(Cc1ccsc1)c1ccccn1,inactive,inactive
c1cc[nH]c1,inactive,inactive
O=c1[nH]cnc2c1ncn2[C@H]1CC[C@@H](CO)O1,inactive,inactive
O=S(=O)(O)NC1CCCCC1,inactive,inactive
CC(C)(C)c1n[nH]c(=O)n(N)c1=O,inactive,inactive
NCCc1cnc[nH]1,inactive,inactive
CCCCCCCCCCCC(=O)OC,inactive,inactive
CCN(CC)CC(=O)Nc1c(C)cccc1C(=O)OC,inactive,inactive
CC(C)[C@H]1CC[C@@H](C)CC1=O,inactive,inactive
Nc1ccn(C2CO[C@H](CO)O2)c(=O)n1 (stereo partly specified),inactive,inactive
CCCCNS(=O)(=O)c1ccccc1,inactive,inactive
CCCSc1ccc2nc(NC(=O)OC)[nH]c2c1,inactive,inactive
CCCCCCCCCCCCC,inactive,inactive
O=C1c2ccccc2C(=O)c2c(O)ccc(O)c21,inactive,inactive
CCC1(C)CC(=O)NC1=O (stereo unspecified),inactive,inactive
CCCCCCCCCCCCCCCC(=O)OC(C)C,inactive,inactive
CCc1ccc(C=O)cc1,inactive,inactive
C=C(C#N)C(=O)OCC,inactive,inactive
Nc1[nH]c(=O)ncc1F,inactive,inactive
C[C@H](N)C(=O)N[C@@H](C)C(=O)NC1[C@H]2CN(c3nc4c(cc3F)c(=O)c(C(=O)O)cn4-c3ccc(F)cc3F)C[C@@H]12 (stereo partly specified),inactive,inactive
CC(CCO)CCc1ccccc1 (stereo unspecified),inactive,inactive
[O-]/[N+](=N\O)c1ccccc1,inactive,inactive
CC(C)(C)C(=O)OCOP(=O)(COCCn1cnc2c(N)ncnc21)OCOC(=O)C(C)(C)C,inactive,inactive
N=C(N)S(=O)O,inactive,inactive

SMILES,Potency [1],Potency [2]
O=S(=O)(O)c1cc(I)c(O)c2ncccc12,inactive,inactive
Cn1ccnc1,inactive,inactive
CC(C)NCC(O)c1ccc(O)c(O)c1 (stereo unspecified),inactive,inactive
N[C@H]1C(O)O[C@H](CO)[C@@H](O)[C@@H]1O (stereo partly specified),inactive,inactive
CNS(=O)(=O)c1cc(C(=O)N2CCC(CCN3C4CCC3CC(n3c(C)nc5ccccc53)C4)(c3cccc(F)c3)CC2)c(Cl)cc1F (stereo unspecified),inactive,inactive
COc1cc(Cc2cnc(N)nc2N)cc(OC)c1OC,inactive,inactive
O=C(NN1CCCC1)NS(=O)(=O)c1ccc(Cl)cc1,inactive,inactive
C=C[Si](OC)(OC)OC,inactive,inactive
COc1cc(OC)nc(O[C@H](C(=O)O)C(OC)(c2ccccc2)c2ccccc2)n1,inactive,inactive
C[C@H]1O[C@H](O[C@H]2[C@H](O)[C@@H](O)[C@@H](O[C@H]3[C@H](O)[C@@H](O)[C@H](O)O[C@@H]3CO)O[C@@H]2CO)[C@H](O)[C@@H](O)[C@@H]1N[C@H]1C=C(CO)[C@@H](O)[C@H](O)[C@H]1O,inactive,inactive
CC1(C)S[C@@H]2[C@H](NC(=O)C(c3ccccc3)S(=O)(=O)O)C(=O)N2[C@H]1C(=O)O (stereo partly specified),inactive,inactive
CC12CCC(C(=O)C1=O)C2(C)C (stereo unspecified),inactive,inactive
NS(=O)(=O)c1cc(C(=O)O)c(NCc2ccco2)cc1Cl,inactive,inactive
CCC[Si](OC)(OC)OC,inactive,inactive
CCO,inactive,inactive
O=C1CC2CC1C1CCCC21 (stereo unspecified),inactive,inactive
CO/N=C(\C(=O)O)c1csc(NC(=O)CCl)n1,inactive,inactive
CC[C@H]1OC(=O)[C@H](C)[C@@H](O[C@H]2C[C@@](C)(OC)[C@@H](O)[C@H](C)O2)[C@H](C)[C@@H](O[C@@H]2O[C@H](C)C[C@H](N(C)C)[C@H]2O)[C@](C)(OC)C[C@@H](C)C(=O)[C@H](C)[C@@H](O)[C@]1(C)O,inactive,inactive
CCCCOCCOCCOCc1cc2c(cc1CCC)OCO2,inactive,inactive
COC(=O)CSc1cc(N=c2sc(=O)n3n2CCCC3)c(F)cc1Cl,inactive,inactive
COC(OC)C(C)c1ccccc1 (stereo unspecified),inactive,inactive
CC(=C(CCOC(=O)C(C)C)SSC(CCOC(=O)C(C)C)=C(C)N(C=O)Cc1cnc(C)nc1N)N(C=O)Cc1cnc(C)nc1N,inactive,inactive
CC1=C(C(=O)O)N2C(=O)[C@@H](NC(=O)[C@H](N)C3=CCC=CC3)[C@H]2SC1,inactive,inactive
O=C1OC2(c3ccccc31)c1ccc(O)c(Br)c1Oc1c2ccc(O)c1Br,inactive,inactive

# Source: PubChem BioAssay (Tox21)
